# Screening data as filed in PubChem.
# In the library only some 22% were active in any assay of this set; here they are far more common.
# Shiga toxin inh = Shiga toxin inhibition | hit rate 9.2% among 290,000 | inhibition, % at 38.7 µM | Vero cells, Shiga toxin protein synthesis inhibition reporter; in the data active = inhibition mostly above about 28%, no sharp cut-off; inactive = mostly below about 43%; note: 0% is about no effect
# Pf growth 96h = P. falciparum growth inhibition at 96 hour, primary screen for plastid delayed-death inhibitors. P. falciparum luciferase reporter growth, 96 h. Potency, µM (top dose mostly 28.7 µM), for the others: at the highest dose activity change, negative = inhibition, actives largely listed as inhibitors. hit rate 6.9% among 320,000; note: potency is the fitted concentration of half-maximal effect; % is set by controls: 0 for no effect and ±100 for the full control effect
#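 96 h incubation, 37 C, 5% CO2, of luciferase-reporter P. falciparum-infected RBCs (2% hematocrit, 0.05% parasitemia final) with test compounds; endpoint luminescence.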
# Pf growth 48h = P. falciparum growth inhibition at 48 hours (one generation). P. falciparum luciferase growth in erythrocytes, 48 h. Potency, µM (titrated, usually from 28.7 µM), for inactives: at the highest dose activity change, negative = inhibition, usual class: inhibitors. hit rate 5.9% among 310,000. AID 504832; note: potency is the fitted concentration of half-maximal effect; % is set by controls: 0 for no effect and ±100 for the full control effect
#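 Here the parasites carry a stable luciferase gene and grow inside erythrocytes in Albumax-based RPMI medium with compound for one erythrocytic cycle. Activity is scored as loss of luminescent signal.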
# Cycloheximide cs = affects cycloheximide protein synthesis inhibition readout, counter-screen; hit rate 12% among 300,000; max response, %; cell reporter, cycloheximide protein synthesis inhibition counterscreen; in the data active = max response mostly above about 13%, no sharp cut-off; inactive = mostly below about 14%; note: read at 38.3 µM for the half of the compounds with a filed dose; 0% is about no effect
# LmPK inhibitor = LmPK (Leishmania mexicana) enzyme inhibition | hit rate 0.37% among 290,000 | AID 1721 | Q27686 | Potency, µM (titrated, usually from 57.5 µM), for inactives: top-dose activity change, negative = inhibition, hits mostly inhibitors | purified LmPK, Kinase-Glo ATP luminescence, 1 h; note: potency is the fitted concentration of half-maximal effect; % is set by controls: 0 for no effect and ±100 for the full control effect
# Target sequence (Q27686 whole entry, looked up): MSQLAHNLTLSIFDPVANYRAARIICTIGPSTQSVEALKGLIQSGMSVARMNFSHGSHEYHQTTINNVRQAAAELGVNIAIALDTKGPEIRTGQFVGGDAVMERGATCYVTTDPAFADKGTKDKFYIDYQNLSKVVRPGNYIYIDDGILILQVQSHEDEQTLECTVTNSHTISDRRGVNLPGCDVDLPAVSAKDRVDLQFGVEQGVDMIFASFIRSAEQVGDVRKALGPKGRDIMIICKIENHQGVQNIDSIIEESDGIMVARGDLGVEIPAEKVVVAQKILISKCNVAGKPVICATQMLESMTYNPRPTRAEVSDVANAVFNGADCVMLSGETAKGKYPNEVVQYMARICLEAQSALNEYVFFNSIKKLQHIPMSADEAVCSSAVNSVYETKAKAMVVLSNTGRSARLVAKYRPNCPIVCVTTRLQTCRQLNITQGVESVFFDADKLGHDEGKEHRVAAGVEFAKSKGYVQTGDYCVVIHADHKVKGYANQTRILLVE
#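 Purified LmPK (0.1 nM) converted ADP (0.1 mM) to ATP with PEP (0.5 mM) in imidazole buffer pH 7.2 with KCl and MgCl2, 1 h at room temperature. ATP was read by Kinase-Glo luminescence; data normalized to uninhibited and no-enzyme controls.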
# An asterisk follows results filed as active; i = inactive; ? = inconclusive; / = no result given; [ ] = another dose, or the depositor's remark. Unless noted, calls come from the whole dose curve; as a rule, active = well fitted inhibition curve with a large enough effect; inconclusive = small, poorly fitted or top-dose-only effect, or another doubt; inactive = no such curve, though single readings can be large or run the other way.
SMILES,Shiga toxin inh,Pf growth 96h,Pf growth 48h,Cycloheximide cs,LmPK inhibitor
COc1ccccc1-c1cc(C(=O)N/N=C/c2sccc2C)c2ccccc2n1,-11.7,1.85µM*,1.85µM*,-1.6,0.1%
c1ccc(-c2ccccc2-c2nc(-c3ccncc3)no2)cc1,6.8,14.1%,?,-1.0,-11.8%
S=C(NCc1ccccc1)N1CCN(C(=S)NCc2ccccc2)CC1,/,61.2%,44.6%,/,/
Brc1ccc(-c2noc(CCc3ccccc3)n2)o1,84.0*,?,/,17.0*,-2.3%
N#CCc1ccc(NC(=O)/C=C/c2ccc([N+](=O)[O-])o2)cc1,56.3*,-0.9%,-23.0%,36.6*,8.3%
O=C(N/N=C\C=C\c1ccc([N+](=O)[O-])o1)c1cccs1,100.1*,?,?,32.7*,1.0%
C=CCn1c(Sc2ccccc2)nc2c1c(=O)[nH]c(=O)n2C,-5.0,7.8%,11.7µM*,-1.1,-0.7%
CC1CCN(c2nc3nonc3nc2N2CCC(C)CC2)CC1,-8.4,-18.4%,0.7%,5.1,4.7%
Cc1ccc(S(=O)(=O)Cc2ccc(C(=O)NC3CCCC3)o2)cc1,-8.6,0.0%,1.0%,-3.1,-5.0%
CCOC(=O)c1sc(NC(=O)OC)c(C(=O)OC)c1C,-4.4,35.0%,-0.1%,3.3,1.2%
Cc1c(CCN)ccc2c1[nH]c1ccccc12,22.8,?,10.4µM*,17.4*,2.3%
COc1ccc([C@]23Cc4cc(C#N)ccc4C(O2)c2c(cc(-c4ccccc4)oc2=O)O3)cc1,i,-5.6%[5.75 µM],?,-1.8,0.1%[11.5 µM]
CC(C)NC(=O)c1c(O)c2ccccc2[nH]c1=O,-4.2,4.15µM*,10.4µM*,13.5,-0.8%
COc1ccc(C)cc1COC(=O)c1[nH]c(C)c(C(C)=O)c1C,5.3,11.7µM*,?,-1.5,1.0%
O=C(Nc1cccc(Cl)c1)c1cc(N=Nc2ccc([N+](=O)[O-])cc2Cl)ccc1O,4.6,?,?,9.3,14.1µM*
COc1ccc(CNc2ncnc3cc(Cl)ccc23)cc1OC,-5.4,5.9%,11.4%,-0.6,1.3%
O=C(NCc1ccccc1)C(c1ccc(O)cc1)N(C(=O)c1cnccn1)c1ccccc1 (centres undefined),-6.8,-46.5%,-4.5%,-3.5,-3.9%
O=C1C(N2CCOCC2)=C(n2nnc3ccccc32)C(=O)c2ccccc21,26.4,2.33µM*,/,45.2*,-17.8%
CCOC(=O)c1nn(-c2ccccc2)c2nnc(Cc3ccccc3)c(=O)n12,7.8,?,7.4%,5.4,-1.2%
CN(C(=O)CSc1nc(O)cc(=O)n1C1CCCC1)c1ccccc1,-3.7,1.65µM*,?,-0.8,9.2%
Cc1cccc(NC(=O)NCc2ccc3[nH]c(C)cc3c2)c1,50.0,41.5%,87.0%,21.2*,13.0%[11.5 µM]
COc1ccc(C(C)=O)cc1CSc1nnc(-c2ccncc2)n1C,9.6,?,5.8%,-2.2,-7.3%
COc1cc(C2Nc3cc(Cl)c(S(N)(=O)=O)cc3S(=O)(=O)N2)cc(OC)c1OC (centres undefined),-4.0,-14.8%,-5.6%,-5.5,3.7%
CCc1nn(CC(=O)NC(C)CCc2ccccc2)c(=O)c2cc3occc3n12 (centres undefined),-7.2,-5.2%,16.2%,-8.6,-8.6%
CN(C(=O)CCN1C(=O)/C(=C/c2ccccc2)SC1=S)C1CCS(=O)(=O)C1 (centres undefined),-1.3,2.62µM*,?,-2.3,6.3%
SMILES,Shiga toxin inh,Pf growth 96h,Pf growth 48h,Cycloheximide cs,LmPK inhibitor
O=C(c1cc(-c2ccc(F)cc2)on1)N1CCOCC1,44.7,-12.0%,165.9%,26.5*,-3.3%
O=C(NCc1cccnc1)/C(=C/c1ccc(-c2ccc(Cl)cc2)o1)S(=O)(=O)c1ccccc1,-20.7,3.29µM*,6.57µM*,-1.1,-7.6%
O=C(Nc1ccncc1)C1CCN(S(=O)(=O)c2cccc(C(F)(F)F)c2)CC1,/,9.28µM*,13.1µM*,/,/
COc1cc(/C=N/NC(N)=O)cc(Br)c1OCc1ccc(C)cc1,3.0,-24.8%,/,1.5,-2.6%
O=C(N=Nc1c(O)n(Cc2ccccc2)c2ccccc12)c1cc2ccccc2cc1O,21.6,-4.3%,?,16.1*,-1.6%
CC(NC(=O)c1ccccc1NC(=O)c1ccccc1)C(=O)N1CCOCC1 (centres undefined),-5.1,?,?,-2.2,2.3%
Cc1ccc(Nc2nc(-c3sc(NC(=O)c4cccc(Cl)c4)nc3C)cs2)cc1,0.9,4.15µM*,2.33µM*,17.5,-4.0%
O=C(CSc1cn(CCNC(=O)c2cccs2)c2ccccc12)NC1CCCC1,17.1,1.9%,-18.9%,13.5,-22.6%
CCCCc1ccc(CC(=O)Nc2cc(S(=O)(=O)N3CCOCC3)ccc2O)cc1,/,17.3%,?,/,/
CC1CCCC(C)N1C(=O)c1ccccc1Nc1ccc(SC(F)F)cc1 (centres undefined),-11.7,13.1µM*,?,-4.0,1.4%
COCCN(C(C)=O)c1nnc(-c2ccccn2)s1,39.0,/,55.2%,18.4*,-0.1%
CNC(=O)COc1ccc(S(=O)(=O)N2CCCC2)cc1,-7.8,?,9.4%,1.6,-1.6%
Cc1ccc(CN(C(=O)Cn2nnc3ccccc32)C(C(=O)NCc2ccco2)c2cccs2)cc1 (centres undefined),57.4*,5.3%,?,18.8*,0.5%
COc1ccccc1OCC(=O)NCCNC(=O)COc1ccccc1OC,-6.6,2.33µM*,?,-4.8,-0.6%
C#C[C@]1(O)CC[C@H]2[C@@H]3CCC4=CCCC[C@@H]4[C@H]3C(=C)C[C@@]21CC,/,9.53µM*,?,/,/
O=C(CC1SC(=NCc2ccccc2)NC1=O)Nc1ccccc1 (centres undefined),9.0,?,9.8%,2.9,0.6%
Cc1nn(CCc2nn[nH]n2)c2nc(-c3ccc(C4CCCCC4)cc3)cc(C(F)(F)F)c12,-7.6,?,5.22µM*,0.9,-2.1%
COC(=O)CC(NS(=O)(=O)c1cccs1)c1ccccc1Cl (centres undefined),-3.4,-2.1%,8.2%,17.2,10.7%
O=C(N/N=C1\CCCc2ccccc21)c1cccc([N+](=O)[O-])c1,33.0,13.2%,/,10.4,11.0%
CCCCn1c(SCC(=O)NCc2ccco2)nc2ccc(N3CCOCC3)cc2c1=O,3.6,1.4%,14.7µM*,-1.3,1.6%
Cc1cc(S(=O)(=O)N2CCOCC2)ccc1OCC(=O)N1CCCCC1,26.4,0.3%,-15.7%,5.1,-6.5%
Fc1ccc(N2N=C(c3cccs3)CC2c2ccccc2)cc1 (centres undefined),19.5,12.1%,13.1µM*,11.2,8.7%
CCc1nccn1-c1cc(C(C)(C)C)nc2c(-c3ccc(Cl)cc3)cnn12,22.5,13.1µM*,50.3%,18.8,2.4%
CC(C)C(=O)Nc1nc(-c2ccccc2)ns1,95.9*,i,445.4%,48.1*,-1.6%
COc1ccc(CCCc2nnc(SCC(=O)N/N=C\c3ccc(O)c(OC)c3)o2)cc1C,-1.9,?,?,-1.1,-5.5%
CCOc1ccc(Cn2ccnc2CCl)cc1[N+](=O)[O-],-10.3,?,9.9%,-0.5,-1.1%
O=C(CCCc1nc(-c2ccccc2)no1)NC1CCCCC1,-5.8,-0.5%,4.6%,-3.2,-3.8%
COC(CNC(=O)c1cc(-c2ccncc2)nc2ccc(S(=O)(=O)N3CCOCC3)cc12)OC,-2.7,-15.5%,8.1%,3.2,6.0%
Cc1ccc(C(=O)N/N=C\c2ccc3c(c2)OCO3)cn1,28.3,27.3%,9.5%,17.0,0.2%
